From PubChem BioAssay (Tox21) come the findings set out here.

The nature of test [1]: qHTS assay to identify small molecule antagonists of the sonic hedgehog signaling (Shh) pathway (AID 1259369). Further: nearly all actives have a fitted effect of over 45% in size. Further: potency means the concentration at half of the fitted maximal effect. The gist of the method:
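Gli1 transcriptional reporter (firefly Luc) in NIH/3T3 background, conditioned-medium activated. 24hr exposure, luminescence endpoint.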

Test [2] in a line: qHTS assay to identify small molecule antagonists of the estrogen receptor beta (ER-beta) signaling pathway - cell viability counter screen (AID 1259382; active means well fitted curve in the direction sought with a large enough effect in the repeat runs; an effect the other way counts as inactive or inconclusive; further: nearly all actives have a fitted effect of over 55% in size; further: potency means the concentration at half of the fitted maximal effect). The gist of the method: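 HEK293T ER-beta-UAS-bla, 2% charcoal-stripped FBS; compounds + 1nM E2 16 hr 37C; CellTiter-Glo luminescence, 30 min RT.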
Test [3] addresses Estrogen receptor (Homo sapiens) (UniProt P03372). Briefly: qHTS assay to identify small molecule agonists of the estrogen receptor alpha (ER-alpha) signaling pathway in the presence of an antagonist (AID 1259383). Further: nearly all actives have a fitted effect of over 15% in size. Further: potency means the concentration at half of the fitted maximal effect. On activation: top concentration of the series differs between compounds. Summed up: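 ER-alpha agonism measured under antagonist challenge: 10.0nM ICI-182,780 (final) plus compound, 15 concentrations, 22hr, VM7Luc4E2 ERE-luciferase cells. Read by luminescence.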

Test [4] is described as follows: qHTS assay to identify small molecule agonists or antagonists of the thyroid stimulating hormone receptor (TSHR) signaling pathway - wild type cell line counter screen (AID 1259384). Further: potency means the concentration at half of the fitted maximal effect. The gist of the method:
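Wild-type Hek293 cells, 800/well, 18 h at 37C, then compound with Ro20-1724 for 30 min RT. cAMP by HTRF (cAMP-d2/anti-cAMP cryptate), 1 h RT, fluorescence read. 15 concentrations, triplicates.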

Test [5] can be described thus: qHTS assay to identify small molecule agonists of the estrogen receptor beta (ER-beta) signaling pathway - cell viability counter screen (AID 1259380; active means well fitted curve in the direction sought with a large enough effect in the repeat runs; an effect the other way counts as inactive or inconclusive; further: nearly all actives have a fitted effect of over 30% in size; further: potency means the concentration at half of the fitted maximal effect). Summed up:
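In this qHTS counter screen, HEK293T cells carrying an ER-beta/UAS beta-lactamase reporter, grown in 2% charcoal-stripped FBS, received compound for 16 hr; ATP-based CellTiter-Glo luminescence was then read after 30 min at room temperature.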

The target of test [6] is Androgen receptor (Homo sapiens) (UniProt P10275). The test can be described thus: qHTS assay to identify small molecule agonists of the androgen receptor (AR) signaling pathway in the presence of an antagonist (AID 1259381). Further: nearly all actives have a fitted effect of over 15% in size. Summed up: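 AR antagonist background: nilutamide 3.0uM final. Cell line: MDA-kb2, MMTV-driven luciferase, responsive to both AR and GR. Exposure 16hr, 37C, no CO2; ONE-Glo luminescence.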
Androgen receptor (Homo sapiens), sequence (P10275 whole entry, looked up): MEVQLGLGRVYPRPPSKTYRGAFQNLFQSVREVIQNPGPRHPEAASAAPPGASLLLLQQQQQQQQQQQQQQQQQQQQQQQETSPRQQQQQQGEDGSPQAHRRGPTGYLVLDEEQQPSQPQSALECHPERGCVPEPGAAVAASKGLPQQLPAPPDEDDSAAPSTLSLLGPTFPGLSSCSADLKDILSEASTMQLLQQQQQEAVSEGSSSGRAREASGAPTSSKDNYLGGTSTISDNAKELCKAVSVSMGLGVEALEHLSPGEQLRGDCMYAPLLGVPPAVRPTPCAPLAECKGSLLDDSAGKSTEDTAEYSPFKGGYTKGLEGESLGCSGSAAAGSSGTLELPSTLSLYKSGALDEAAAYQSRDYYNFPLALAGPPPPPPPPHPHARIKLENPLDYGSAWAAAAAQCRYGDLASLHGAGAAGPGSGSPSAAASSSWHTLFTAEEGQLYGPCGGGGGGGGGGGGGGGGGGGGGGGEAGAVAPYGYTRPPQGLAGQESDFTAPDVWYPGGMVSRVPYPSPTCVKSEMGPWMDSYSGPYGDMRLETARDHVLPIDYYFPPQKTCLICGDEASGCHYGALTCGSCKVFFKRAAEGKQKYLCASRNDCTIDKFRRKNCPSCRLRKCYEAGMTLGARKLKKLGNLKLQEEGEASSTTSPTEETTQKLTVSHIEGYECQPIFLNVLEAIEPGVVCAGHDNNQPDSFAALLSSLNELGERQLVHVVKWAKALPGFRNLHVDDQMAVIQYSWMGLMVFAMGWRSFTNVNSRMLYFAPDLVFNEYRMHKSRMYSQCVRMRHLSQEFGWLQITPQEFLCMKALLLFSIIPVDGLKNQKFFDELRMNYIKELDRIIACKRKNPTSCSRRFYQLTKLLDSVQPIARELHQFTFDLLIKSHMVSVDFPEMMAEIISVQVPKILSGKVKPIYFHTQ

The target in test [7] is Thyrotropin receptor (Homo sapiens) (UniProt P16473). The test can be described thus: qHTS assay to identify small molecule antagonists of the thyroid stimulating hormone receptor (TSHR) signaling pathway (AID 1259385). Further: nearly all actives have a fitted effect of over 20% in size. Further: potency means the concentration at half of the fitted maximal effect. The gist of the method:
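TSHR-HEK293 cells (800/well) plated 18 h, then compounds with Ro20-1724 and TSH at 1.5 ng/mL final, 30 min at room temperature. cAMP quantified by HTRF (cAMP-d2/anti-cAMP-cryptate, 1 h); 15 concentrations in triplicate.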

The target in test [8] is Estrogen receptor beta (Homo sapiens) (UniProt Q92731). Briefly: qHTS assay to identify small molecule agonists of the estrogen receptor beta (ER-beta) signaling pathway (AID 1259377; active means well fitted activation curve with a large enough effect in the signal ratio in the repeat runs, not every such curve was filed as active; the % refers to the signal ratio). Summed up: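 Agonist mode cell assay in GripTite HEK293T cells expressing an ER-beta fusion that drives beta-lactamase from an Upstream Activator Sequence; 16 hr compound exposure at 37C, then 2 h LiveBLAzer B/G FRET substrate at room temperature, fluorescence read-out.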
Estrogen receptor beta (Homo sapiens), sequence (Q92731 whole entry, looked up, the tested form may be a part): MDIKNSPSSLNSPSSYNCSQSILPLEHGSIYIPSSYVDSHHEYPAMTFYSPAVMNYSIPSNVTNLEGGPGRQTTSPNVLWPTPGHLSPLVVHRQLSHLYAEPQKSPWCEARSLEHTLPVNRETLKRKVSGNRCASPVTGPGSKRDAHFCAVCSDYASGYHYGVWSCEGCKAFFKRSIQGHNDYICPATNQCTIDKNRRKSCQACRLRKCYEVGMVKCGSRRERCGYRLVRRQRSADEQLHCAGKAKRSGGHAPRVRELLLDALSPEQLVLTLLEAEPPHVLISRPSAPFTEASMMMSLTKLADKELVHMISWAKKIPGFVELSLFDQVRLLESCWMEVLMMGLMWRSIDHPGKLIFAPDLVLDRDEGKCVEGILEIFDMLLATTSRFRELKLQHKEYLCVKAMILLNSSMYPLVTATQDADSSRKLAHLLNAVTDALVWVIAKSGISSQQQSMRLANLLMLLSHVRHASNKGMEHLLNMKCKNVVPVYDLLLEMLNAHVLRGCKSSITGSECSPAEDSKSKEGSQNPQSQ

The target is the same in test [9]. The test can be described thus: qHTS assay to identify small molecule antagonists of the estrogen receptor beta (ER-beta) signaling pathway (AID 1259378; active means well fitted inhibition curve with a large enough effect in the signal ratio in the repeat runs, not every such curve was filed as active; the % refers to the signal ratio; further: potency means the concentration at half of the fitted maximal effect). The gist of the method: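 ER-beta-UAS-bla HEK293T cells in 2% charcoal-stripped FBS medium treated with compound plus 1nM final 17-beta-estradiol for 16 hr at 37C. Beta-lactamase reporter read by FRET substrate fluorescence after 2 hours at room temperature.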

Test [10] is described as follows: qHTS assay to identify small molecule agonists of the androgen receptor (AR) signaling pathway in the presence of an antagonist - cell viability counter screen (AID 1259379; active means well fitted curve in the direction sought with a large enough effect in the repeat runs; an effect the other way counts as inactive or inconclusive; further: nearly all actives have a fitted effect of over 25% in size; further: potency means the concentration at half of the fitted maximal effect). The gist of the method: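 Counter screen for cell viability run in parallel with the AR agonist-mode luciferase assay. MDA-kb2 cells were co-treated with nilutamide (3.0uM final) and compounds, then incubated 16 hr at 37C, and CellTiter-Fluor fluorescence was measured.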

Where “and” joins values, the source holds several entries; their conditions need not be identical. Equal values may be shown once. Inconclusive results are not listed. Calls of active or inactive are those of the source. Unless noted, the call rests on the fitted dose curve.

Thyrotropin receptor (Homo sapiens), sequence (P16473 whole entry, looked up): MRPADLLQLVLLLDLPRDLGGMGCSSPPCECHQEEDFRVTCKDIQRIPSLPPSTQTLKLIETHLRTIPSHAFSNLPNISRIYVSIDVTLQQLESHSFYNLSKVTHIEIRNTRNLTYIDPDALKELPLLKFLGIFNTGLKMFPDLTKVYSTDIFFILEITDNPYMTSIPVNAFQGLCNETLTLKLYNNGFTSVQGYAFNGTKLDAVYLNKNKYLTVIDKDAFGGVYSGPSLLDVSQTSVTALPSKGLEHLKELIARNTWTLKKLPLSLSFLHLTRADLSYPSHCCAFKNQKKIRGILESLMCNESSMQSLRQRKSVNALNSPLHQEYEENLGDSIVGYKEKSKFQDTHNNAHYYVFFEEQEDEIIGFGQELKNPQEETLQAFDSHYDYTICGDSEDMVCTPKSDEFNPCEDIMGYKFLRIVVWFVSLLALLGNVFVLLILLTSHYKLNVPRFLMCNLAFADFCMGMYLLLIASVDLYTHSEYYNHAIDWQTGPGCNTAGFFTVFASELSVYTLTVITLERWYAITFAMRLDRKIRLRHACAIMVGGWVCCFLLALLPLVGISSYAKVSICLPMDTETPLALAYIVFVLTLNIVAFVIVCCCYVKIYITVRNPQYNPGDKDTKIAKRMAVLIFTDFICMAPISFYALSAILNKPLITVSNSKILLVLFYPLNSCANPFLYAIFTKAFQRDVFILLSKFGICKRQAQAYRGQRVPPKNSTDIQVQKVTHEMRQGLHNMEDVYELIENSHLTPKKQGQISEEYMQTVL
Estrogen receptor (Homo sapiens), sequence (P03372 whole entry, looked up): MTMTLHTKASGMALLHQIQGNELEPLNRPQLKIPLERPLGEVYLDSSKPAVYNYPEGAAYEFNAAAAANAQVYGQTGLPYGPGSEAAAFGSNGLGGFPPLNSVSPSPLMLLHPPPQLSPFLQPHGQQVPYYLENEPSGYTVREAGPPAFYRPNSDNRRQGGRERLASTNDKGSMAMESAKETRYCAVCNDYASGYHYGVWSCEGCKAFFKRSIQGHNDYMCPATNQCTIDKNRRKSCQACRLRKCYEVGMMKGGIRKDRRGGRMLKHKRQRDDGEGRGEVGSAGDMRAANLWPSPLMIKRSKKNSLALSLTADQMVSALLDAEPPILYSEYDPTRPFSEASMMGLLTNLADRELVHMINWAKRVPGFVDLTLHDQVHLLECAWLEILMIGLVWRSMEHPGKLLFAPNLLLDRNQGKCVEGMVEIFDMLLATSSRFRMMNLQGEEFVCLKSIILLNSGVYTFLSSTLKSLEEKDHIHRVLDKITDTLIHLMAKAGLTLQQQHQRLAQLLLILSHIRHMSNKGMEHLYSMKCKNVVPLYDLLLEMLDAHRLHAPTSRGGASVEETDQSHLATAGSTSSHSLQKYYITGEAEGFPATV

As for `O=S1(=O)OCC2C(CO1)C1(Cl)C(Cl)=C(Cl)C2(Cl)C1(Cl)Cl` (configuration not stated), the Potency result in test [1], in [2], in [3] and in test [4] was “inactive” in each case.

On to `O=C(CCCCl)c1ccc(F)cc1`, for which the Potency result in test [1], in test [5], in test [6], in test [2], in test [3] and in test [4] was “inactive” throughout. Moreover, the Potency result in [7] is “inactive”.

`Cc1cc2c3c(c1)C(c1ccccc1)=N[C@@H](NC(=O)c1ccncc1)C(=O)N3CC2`: the Potency result in test [8], in [9], in [10], in [5], in test [2] and in [3] was “inactive” in each case. The Potency result in test [4] and in test [7] was “inactive” in each case.

In the case of `CC1=C2C[C@H]3[C@@H](CC=C4C[C@@H](O)CC[C@@]43C)[C@@H]2CC[C@]12O[C@@H]1C[C@H](C)CN[C@H]1[C@H]2C`, the Potency is 0.266 µM (active) in test [1] and 26.6 µM (active) in test [10]. The Potency result in [6], in test [2], in test [3], in test [4] and in [7] was “inactive” in each case.

Regarding `CN(C)C(=S)SSC(=S)N(C)C`, the Potency in [1] is 47.9 nM (active) and 306 nM (active) and 531 nM (active); in [5], 135 nM (active) and 1.72 µM (active) and 119 nM (active); in [2], 479 nM (active) and 273 nM (active) and 237 nM (active). Further, the Potency result in test [6] and in test [3] was “inactive” in each case.

With `[C-]1=CC=CC1.[Cl][Zr+2][Cl].c1cc[cH-]c1`, the Potency entry in test [1], in test [10] and in test [2] was “inactive” each time.

In the case of `CCNS(=O)(=O)C(F)(F)C(F)(F)C(F)(F)C(F)(F)C(F)(F)C(F)(F)C(F)(F)C(F)(F)F`, the values for the Potency in [1] and in [5] were 32.9 µM (active) and 23.3 µM (active), respectively. The Potency entry in test [6], in test [2], in [4] and in [7] was “inactive” throughout.

Consider `CCCCC(CC)COC(=O)OOC(C)(C)C` (configuration not stated), for which the Potency entry in test [1], in [10] and in [2] was “inactive” in each case.

`CC(C)Br`: the Potency result in [1], in test [10], in test [2], in test [3], in test [4] and in test [7] was “inactive” each time.

As for `CCOP(=S)(NC(C)C)Oc1ccccc1C(=O)OC(C)C` (configuration not stated), the Potency result in test [1], in [3] and in test [4] was “inactive” in each case. In test [5], the Potency is 3.86 µM (active).

As for `CCCCN(CCCC)C(=S)S`, the Potency entry in test [1], in test [2] and in test [3] was “inactive” each time.

Take `CCC(C)c1cccc(C(C)CC)c1O` (configuration not stated): the Potency entry in test [1], in test [2], in [3] and in test [7] was “inactive” each time.

As to `CCCCON=O`, the Potency entry in [1], in test [10], in test [2] and in test [7] was “inactive” each time.

As to `CSC(=O)c1c(C(F)F)nc(C(F)(F)F)c(C(=O)SC)c1CC(C)C`, the Potency result in test [1], in test [10], in test [2], in [3], in test [4] and in [7] was “inactive” in each case.

As to `c1ccc2c(c1)cc1ccc3cccc4ccc2c1c34`, the Potency result in [1], in test [5], in test [2], in test [4] and in test [7] was “inactive” each time.

Consider `C=CCBr`, for which the Potency result in test [1], in test [5], in test [2], in [3], in test [4] and in test [7] was “inactive” throughout.

Turning to `CN1CCc2cc(Cl)c(O)cc2[C@H]2c3ccccc3CC[C@@H]21`, the Potency result in [1], in [2], in test [3], in test [4] and in test [7] was “inactive” in each case.

For the compound `CC[C@]1(O)CC[C@H]2[C@@H]3CCC4=CCCC[C@@H]4[C@H]3CC[C@@]21C`, the Potency in test [1] was 13.3 µM (active); in test [3] it was 0.0019 µM (active). In addition, the Potency result in test [10], in test [2], in test [4] and in test [7] was “inactive” each time.

Take `CC(C)C(Br)C(=O)NC(N)=O` (configuration not stated): the Potency result in test [8], in test [9], in test [10], in test [5], in test [2] and in test [3] was “inactive” in each case. For the same compound, the Potency entry in [4] and in test [7] was “inactive” in each case.

As to `COc1cnc(OC)n2nc(NS(=O)(=O)c3c(OCC(F)F)cccc3C(F)(F)F)nc12`, the Potency entry in test [8], in test [9], in test [10], in test [5], in test [2] and in [3] was “inactive” each time. The Potency entry in test [4] and in test [7] was “inactive” in each case.

Turning to `CNC(=O)O/N=C(\C)C(C)S(C)(=O)=O` (configuration not stated), in test [1], the Potency was 282 µM (active). The Potency result in test [5], in test [2] and in test [7] was “inactive” each time.

Turning to `CCOP(=S)(OCC)Oc1cc(C)nc(N(CC)CC)n1`, the Potency entry in [8], in [9], in [10], in test [5], in test [6] and in test [2] was “inactive” each time. Moreover, the Potency entry in [3] and in [4] was “inactive” throughout. Besides, in [7], the Potency was 30.6 µM (active).

Take `C1=CCC=C1`: the Potency entry in test [1], in test [10] and in test [2] was “inactive” in each case.

Consider `COP(=S)(OC)Oc1nc(Cl)c(Cl)cc1Cl`, for which the Potency entry in test [1], in test [10], in [3], in test [4] and in test [7] was “inactive” each time.

For the compound `O=c1[nH]c(Cl)c(Cl)cc1Cl`, the Potency entry in test [1], in [10], in test [6], in [4] and in [7] was “inactive” in each case.

Regarding `CCOP(=O)(Sc1ccccc1)Sc1ccccc1`, the Potency result in test [1], in test [10], in test [2], in test [3], in [4] and in test [7] was “inactive” each time.

For `CC(Cc1ccc(O)cc1)NCC(O)c1cc(O)cc(O)c1` (configuration not stated), the Potency entry in test [1], in [2], in [3] and in test [7] was “inactive” throughout. For the same compound, the Potency in test [4] was 0.668 µM (active).

Regarding `CCCCCCCc1ccc(O)cc1`, the Potency result in test [8], in test [10], in test [6], in test [3], in test [4] and in test [7] was “inactive” throughout. Besides, the Potency in test [9] was 54.5 µM (active); in [5], 54.5 µM (active); in test [2], 48.6 µM (active).

Consider `CCCN`, for which the Potency entry in [1], in test [5], in test [2], in test [4] and in [7] was “inactive” each time.

Consider `C=CC(=C)C`, for which the Potency result in [8], in test [9], in [10], in test [5], in test [2] and in [3] was “inactive” each time. In addition, the Potency entry in test [4] and in test [7] was “inactive” each time.
